Results taken from PubChem BioAssay (EPA / NIEHS).
Records with an inconclusive call do not appear. Activity calls are given as the source filed them. Rule for the calls: active = hit-call score of the fitted dose curve at least 0.9, where 1 is the maximum; inconclusive = response in the unintended direction; inactive = score below 0.9.

Tests used:
[1] = biological target: Serine/threonine-protein phosphatase PP1-alpha catalytic subunit (Homo sapiens) (UniProt P62136); assay: NVS_ENZ_hPPP1CA: NovaScreen (NVS) Enzymatic Assay for human Protein Phosphatase 1 Aatalytic subunit Alpha (PPP1CA) (AID 2283200)
Procedure, shortened: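 Recombinant enzyme activity read by fluorescence with electrophoretic mobility shift separating substrate from product, 1.33 h after dosing; loss of signal vs DMSO baseline. Primary screen in duplicate at 25 uM; actives retested in concentration-response up to 50 uM.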

[2] = biological target: human Protein Tyrosine Phosphatase Non-receptor Type 1 (PTPN1), PTPN1 (gene 5770) (UniProt P18031); assay: NVS_ENZ_hPTPN1: NovaScreen (NVS) Enzymatic Assay for human Protein Tyrosine Phosphatase Non-receptor Type 1 (PTPN1) (AID 2283201)
Procedure, shortened: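 Cell-free fluorogenic-substrate activity assay on recombinant enzyme, read 1.33 h after dosing by fluorescence and electrophoretic mobility shift; loss of signal vs DMSO baseline. Primary screen in duplicate at 25 uM, hits then run in concentration-response up to 50 uM.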

[3] = biological target: Tyrosine-protein phosphatase non-receptor type 11 (Homo sapiens) (UniProt Q06124); assay: NVS_ENZ_hPTPN11: NovaScreen (NVS) Enzymatic Assay for human Protein Tyrosine Phosphatase Non-receptor Type 11 (PTPN11) (AID 2283202)
Procedure, shortened: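 Recombinant human PTPN11 activity on a fluorescent substrate, with substrate/product separated by electrophoretic mobility shift; read 0.5 h after dosing, loss of signal vs DMSO. Duplicate 25 uM screen, then concentration-response up to 50 uM.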

[4] = biological target: Tyrosine-protein phosphatase non-receptor type 12 (Homo sapiens) (UniProt Q05209); assay: NVS_ENZ_hPTPN12: NovaScreen (NVS) Enzymatic Assay for human Protein Tyrosine Phosphatase Non-receptor Type 12 (PTPN12) (AID 2283204)
Procedure, shortened: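 Single-concentration duplicates (25 uM) preceded singleton concentration-response up to 50 uM for chemicals passing threshold. Cell-free recombinant PTPN12 activity was read 1.33 h after dosing via fluorescence after mobility-shift separation; loss of signal versus DMSO.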

[5] = biological target: Tyrosine-protein phosphatase non-receptor type 13 (Homo sapiens) (UniProt Q12923); assay: NVS_ENZ_hPTPN13: NovaScreen (NVS) Enzymatic Assay for human Protein Tyrosine Phosphatase Non-receptor Type 13 (PTPN13) (AID 2283205)
Procedure, shortened: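 Cell-free assay of recombinant human PTPN13 with a fluorescent substrate, product separated by electrophoretic mobility shift and read 0.5 h after dosing. Primary screen at 25 uM in duplicate, then concentration-response up to 50 uM. Loss of signal fitted against DMSO.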

[6] = biological target: Tyrosine-protein phosphatase non-receptor type 14 (Homo sapiens) (UniProt Q15678); assay: NVS_ENZ_hPTPN14: NovaScreen (NVS) Enzymatic Assay for human Protein Tyrosine Phosphatase Non-receptor Type 14 (PTPN14) (AID 2283206)
Procedure, shortened: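 Cell-free recombinant human PTPN14 with fluorescent substrate, read 0.5 h after dosing by fluorescence and electrophoretic mobility shift separating substrate from product. Primary screen at 25 uM in duplicate; hits run to 50 uM maximum; loss of signal versus DMSO.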

[7] = biological target: human Protein Tyrosine Phosphatase Non-receptor Type 4 (PTPN4), PTPN4 (gene 5775) (UniProt P29074); assay: NVS_ENZ_hPTPN4: NovaScreen (NVS) Enzymatic Assay for human Protein Tyrosine Phosphatase Non-receptor Type 4 (PTPN4) (AID 2283208)
Procedure, shortened: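 Cell-free assay of PTPN4 expressed in Sf9 cells, using a fluorescent substrate with product separated by mobility shift; read 1.33 h after dosing. Single-point screen at 25 uM, then concentration-response up to 50 uM. Loss of signal relative to DMSO.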

Tyrosine-protein phosphatase non-receptor type 12 (Homo sapiens), sequence (Q05209 whole entry, looked up): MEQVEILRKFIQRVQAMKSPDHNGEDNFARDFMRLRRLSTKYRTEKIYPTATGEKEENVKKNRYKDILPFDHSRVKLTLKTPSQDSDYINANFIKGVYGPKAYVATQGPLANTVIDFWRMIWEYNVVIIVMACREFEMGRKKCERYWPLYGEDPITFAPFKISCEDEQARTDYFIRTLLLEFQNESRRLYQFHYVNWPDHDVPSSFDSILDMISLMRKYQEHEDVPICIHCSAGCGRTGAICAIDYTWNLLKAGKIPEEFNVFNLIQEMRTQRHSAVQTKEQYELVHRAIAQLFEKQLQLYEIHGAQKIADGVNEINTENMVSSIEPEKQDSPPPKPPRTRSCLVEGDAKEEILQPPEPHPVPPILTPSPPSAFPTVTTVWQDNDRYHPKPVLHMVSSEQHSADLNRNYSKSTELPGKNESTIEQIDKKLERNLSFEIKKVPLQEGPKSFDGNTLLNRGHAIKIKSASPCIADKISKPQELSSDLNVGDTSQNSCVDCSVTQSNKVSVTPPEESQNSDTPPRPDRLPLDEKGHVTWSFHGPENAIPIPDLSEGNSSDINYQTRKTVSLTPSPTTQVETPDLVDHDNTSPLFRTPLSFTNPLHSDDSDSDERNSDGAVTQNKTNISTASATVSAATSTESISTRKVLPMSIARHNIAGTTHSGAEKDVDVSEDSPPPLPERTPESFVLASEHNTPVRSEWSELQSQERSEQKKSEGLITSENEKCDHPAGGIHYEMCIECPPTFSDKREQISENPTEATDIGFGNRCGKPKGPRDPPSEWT
Tyrosine-protein phosphatase non-receptor type 11 (Homo sapiens), sequence (Q06124 whole entry, looked up): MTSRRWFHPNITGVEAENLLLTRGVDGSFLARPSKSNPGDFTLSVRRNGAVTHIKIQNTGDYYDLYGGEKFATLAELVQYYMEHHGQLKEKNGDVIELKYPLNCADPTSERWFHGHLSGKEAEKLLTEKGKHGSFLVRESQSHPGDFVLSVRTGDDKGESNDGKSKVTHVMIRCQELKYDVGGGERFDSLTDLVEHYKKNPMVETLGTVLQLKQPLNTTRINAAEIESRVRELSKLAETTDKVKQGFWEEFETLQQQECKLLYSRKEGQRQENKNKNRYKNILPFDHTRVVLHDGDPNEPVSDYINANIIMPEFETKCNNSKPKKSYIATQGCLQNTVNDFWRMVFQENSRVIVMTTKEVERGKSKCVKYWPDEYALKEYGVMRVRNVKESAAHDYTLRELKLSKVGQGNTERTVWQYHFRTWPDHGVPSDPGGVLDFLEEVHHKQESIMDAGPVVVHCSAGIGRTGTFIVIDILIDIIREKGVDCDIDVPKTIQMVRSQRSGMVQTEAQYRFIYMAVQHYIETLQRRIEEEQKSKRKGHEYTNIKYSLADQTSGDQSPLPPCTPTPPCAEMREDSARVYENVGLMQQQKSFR
human Protein Tyrosine Phosphatase Non-receptor Type 4 (PTPN4), PTPN4 (gene 5775), sequence (P29074 whole entry, looked up): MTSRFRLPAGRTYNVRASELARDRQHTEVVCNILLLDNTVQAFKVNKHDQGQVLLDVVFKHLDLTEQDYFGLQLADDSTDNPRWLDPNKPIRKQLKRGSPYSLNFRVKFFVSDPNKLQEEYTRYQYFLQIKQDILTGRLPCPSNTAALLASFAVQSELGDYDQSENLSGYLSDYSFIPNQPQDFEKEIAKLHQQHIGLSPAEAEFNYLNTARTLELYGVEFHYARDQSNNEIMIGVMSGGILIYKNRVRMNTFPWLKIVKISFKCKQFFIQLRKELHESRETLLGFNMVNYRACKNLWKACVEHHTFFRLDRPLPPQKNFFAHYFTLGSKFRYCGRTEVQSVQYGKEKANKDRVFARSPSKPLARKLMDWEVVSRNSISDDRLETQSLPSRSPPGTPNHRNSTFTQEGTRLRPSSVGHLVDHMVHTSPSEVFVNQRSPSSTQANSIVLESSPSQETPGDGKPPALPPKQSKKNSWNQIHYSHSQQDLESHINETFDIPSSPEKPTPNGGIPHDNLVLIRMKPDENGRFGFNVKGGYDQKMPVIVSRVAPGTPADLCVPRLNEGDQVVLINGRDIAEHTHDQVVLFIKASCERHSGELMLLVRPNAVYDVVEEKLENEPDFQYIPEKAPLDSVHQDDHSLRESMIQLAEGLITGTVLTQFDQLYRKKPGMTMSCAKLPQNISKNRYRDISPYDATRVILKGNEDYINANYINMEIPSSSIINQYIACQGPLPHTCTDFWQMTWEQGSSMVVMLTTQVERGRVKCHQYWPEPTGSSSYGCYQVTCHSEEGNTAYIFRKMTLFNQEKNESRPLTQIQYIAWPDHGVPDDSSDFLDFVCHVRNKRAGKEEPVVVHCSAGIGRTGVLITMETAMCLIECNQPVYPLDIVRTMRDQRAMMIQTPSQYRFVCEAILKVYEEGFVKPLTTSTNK
Tyrosine-protein phosphatase non-receptor type 14 (Homo sapiens), sequence (Q15678 whole entry, looked up): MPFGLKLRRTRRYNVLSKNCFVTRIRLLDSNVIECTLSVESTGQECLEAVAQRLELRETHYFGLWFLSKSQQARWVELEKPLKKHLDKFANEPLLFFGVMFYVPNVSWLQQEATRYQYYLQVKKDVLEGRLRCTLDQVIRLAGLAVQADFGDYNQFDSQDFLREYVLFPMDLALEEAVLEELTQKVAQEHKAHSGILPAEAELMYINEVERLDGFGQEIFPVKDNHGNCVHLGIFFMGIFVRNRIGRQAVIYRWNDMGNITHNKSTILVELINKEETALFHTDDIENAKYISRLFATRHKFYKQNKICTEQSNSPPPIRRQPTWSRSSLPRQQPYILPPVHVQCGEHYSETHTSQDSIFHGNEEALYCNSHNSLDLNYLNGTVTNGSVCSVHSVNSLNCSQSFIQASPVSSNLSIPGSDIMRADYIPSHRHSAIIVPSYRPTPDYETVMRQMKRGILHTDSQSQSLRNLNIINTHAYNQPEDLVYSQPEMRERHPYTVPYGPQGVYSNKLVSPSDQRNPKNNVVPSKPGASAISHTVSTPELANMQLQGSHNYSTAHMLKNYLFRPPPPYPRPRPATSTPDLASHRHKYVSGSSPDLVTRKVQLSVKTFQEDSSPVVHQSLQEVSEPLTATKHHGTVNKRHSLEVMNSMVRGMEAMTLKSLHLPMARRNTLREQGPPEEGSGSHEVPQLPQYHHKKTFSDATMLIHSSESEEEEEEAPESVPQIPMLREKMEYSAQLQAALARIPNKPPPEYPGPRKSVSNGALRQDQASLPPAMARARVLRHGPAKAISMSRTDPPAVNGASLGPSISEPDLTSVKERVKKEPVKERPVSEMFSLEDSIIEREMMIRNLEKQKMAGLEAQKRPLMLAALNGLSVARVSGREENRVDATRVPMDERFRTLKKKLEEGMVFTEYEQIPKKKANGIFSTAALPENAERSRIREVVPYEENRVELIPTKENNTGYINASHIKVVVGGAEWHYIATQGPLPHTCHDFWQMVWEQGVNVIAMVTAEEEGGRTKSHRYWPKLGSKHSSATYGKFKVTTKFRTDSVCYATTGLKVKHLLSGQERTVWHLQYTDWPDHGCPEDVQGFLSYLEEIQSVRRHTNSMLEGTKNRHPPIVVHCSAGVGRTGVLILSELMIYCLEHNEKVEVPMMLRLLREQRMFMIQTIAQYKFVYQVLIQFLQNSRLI
Serine/threonine-protein phosphatase PP1-alpha catalytic subunit (Homo sapiens), sequence (P62136 whole entry, looked up): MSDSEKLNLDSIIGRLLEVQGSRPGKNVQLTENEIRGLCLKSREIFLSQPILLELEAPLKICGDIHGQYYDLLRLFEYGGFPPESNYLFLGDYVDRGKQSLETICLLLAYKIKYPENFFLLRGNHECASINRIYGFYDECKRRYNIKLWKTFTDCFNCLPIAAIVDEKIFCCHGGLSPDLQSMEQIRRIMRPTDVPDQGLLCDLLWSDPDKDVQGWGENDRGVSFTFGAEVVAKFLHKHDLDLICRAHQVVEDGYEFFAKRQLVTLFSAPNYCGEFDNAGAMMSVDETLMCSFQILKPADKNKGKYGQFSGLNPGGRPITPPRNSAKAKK
human Protein Tyrosine Phosphatase Non-receptor Type 1 (PTPN1), PTPN1 (gene 5770), sequence (P18031 whole entry, looked up): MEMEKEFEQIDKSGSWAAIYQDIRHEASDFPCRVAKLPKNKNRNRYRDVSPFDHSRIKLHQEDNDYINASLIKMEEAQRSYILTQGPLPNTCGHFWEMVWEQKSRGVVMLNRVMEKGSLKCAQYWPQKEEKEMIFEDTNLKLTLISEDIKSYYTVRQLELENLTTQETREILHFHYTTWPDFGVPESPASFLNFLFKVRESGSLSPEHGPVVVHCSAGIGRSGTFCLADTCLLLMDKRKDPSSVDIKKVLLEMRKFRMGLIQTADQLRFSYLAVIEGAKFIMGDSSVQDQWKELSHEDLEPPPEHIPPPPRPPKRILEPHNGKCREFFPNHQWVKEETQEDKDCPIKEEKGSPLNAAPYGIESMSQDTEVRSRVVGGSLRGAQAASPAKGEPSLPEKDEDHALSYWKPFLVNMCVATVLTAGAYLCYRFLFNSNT

CC(=O)Nc1ccc(O)cc1
outcome [1]: inactive

CCCCCCCCCCCCOS(=O)(=O)O
AC50 [2]: 22.7 µM (active) | AC50 [3]: 38.4 µM (active) | AC50 [4]: 11.9 µM (active) | AC50 [5]: 46.3 µM (active) | outcome [6]: inactive | AC50 [7]: 10.7 µM (active)

CCCCCC(C)OC(=O)COc1ccc(Cl)c2cccnc12 (stereo not drawn)
outcome [4]: inactive
